Reference: PubChem BioAssay (Tox21)
“And” between values parts separate entries of the source, which are not always exact repeats. Identical values can stand only once. Records with an inconclusive call do not appear. Where a call stands in place of a potency, no number is given. A structure can be active in one record and inactive in another. The source made the active and inactive calls. Calls come from the whole dose curve.

test: qHTS assay for small molecule agonists of the p53 signaling pathway - cell viability (AID 651633); settings: p53RE-bla HCT-116 viability, ATP luminescence, 16 h; series mostly up to 83.3 µM; note: nearly all actives have a fitted effect of over 30% in size;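 for activity change, negative = cytotoxicity: p53RE-bla HCT reporter cells with a stable beta-lactamase p53 reporter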
Text: National Center for Advancing Translational Sciences [NCATS]
NIH Chemical Genomics Center [NCGC]
U.S. Environmental Protection Agency [EPA]
National Institutes of Environmental Health Sciences [NIEHS]
National Toxicology Program [NTP]
U.S. Food and Drug Administration [FDA]
p53, a tumor suppressor protein, is activated following cellular insult, including DNA damage and other cellular stresses. The activation of p53 regulates cell fate by inducing DNA repair, cell cycle arrest, apoptosis, or cellular senescence. The activation of p53, therefore, is a good indicator of DNA damage and other cellular stresses. […] The activation of the reporter gene under culture conditions can be detected by fluorescence intensity. This cell line was used to screen the Tox21 compound library in a 1536-well plate format and to identify agonists that activate the p53 signaling pathway.
Tox21 Assay Protocol Summary:
The p53RE-bla cells were dispensed at 4,000 cells/5 ul/well in 1536-well black wall/clear bottom plates using a Multidrop dispenser. After the assay plates were incubated at a 37 C/5% CO2 incubator for 5 hours, 23 nL of compounds dissolved in DMSO, positive controls or DMSO only was transferred to the assay plate by a pin tool. The plates were incubated at 37 C for 16 hours. After 1 uL of LiveBLAzerTM B/G FRET substrate was added using a Flying Reagent Dispenser, the plates were incubated at room temperature for 2 hours, and fluorescence intensity was measured by an Envision plate reader.
For cell viability readout that measures cytotoxicity, 4 ul/well of CellTiter-Glo reagent was added into the assay plates using a Flying Reagent Dispenser. After 30 min incubation at room temperature, the luminescence intensity in the plates was measured using a ViewLux plate reader.
Potency is the fitted concentration of half-maximal effect.

Structure (SMILES) | Potency | activity change, negative = cytotoxicity
Cc1c(C)c2c(c(C)c1OC(=O)c1cccnc1)CC[C@@](C)(CCC[C@H](C)CCC[C@H](C)CCCC(C)C)O2 | inactive | 
O=S(=O)(O)c1ccc(Nc2nc(Nc3ccc(/C=C/c4ccc(Nc5nc(Nc6ccc(S(=O)(=O)O)cc6)nc(N(CCO)CCO)n5)cc4S(=O)(=O)O)c(S(=O)(=O)O)c3)nc(N(CCO)CCO)n2)cc1 | inactive | 
O=C1c2ccccc2C(=O)N1SC1CCCCC1 | 68.5 µM (active) and inactive | 
Clc1ccnc(Cl)n1 | inactive | 
CCCCC(CC)COC(=O)CCCCC(=O)OCc1ccccc1 (stereo not given) | inactive | 
COC1=C(OC)C(=O)C(CCCCCCCCCCO)=C(C)C1=O | 29.8 µM (active) | 
c1ccsc1 | inactive | 
O=C(O)CCN(C1(C(=O)NO)CCCC1)S(=O)(=O)c1ccc(Oc2ccc(F)cc2)cc1 | inactive | 
CC(C)CCCCCOC(=O)CCS | inactive | 
Clc1nnc(Cl)c2ccccc12 | inactive | 
CN1CCN(Cc2cc(-c3ccc4[nH]c(=O)oc4c3)co2)[C@@H](c2ccc(F)cc2)C1 | inactive | 
COC(=O)Nc1nc2ccc(C(=O)c3ccccc3)cc2[nH]1 | inactive | 
C=CCCC(=O)/C=C/C1C(C)=CCCC1(C)C (stereo not given) | inactive | 
OC[C@H]1O[C@H](O[C@H]2O[C@H](CO)[C@@H](O)[C@H](O)[C@H]2O)[C@H](O)[C@@H](O)[C@@H]1O | inactive | 
CC(C)(C)c1ccc(C(O)CCCN2CCC(C(O)(c3ccccc3)c3ccccc3)CC2)cc1 (stereo not given) | 29.8 µM (active) and 18.8 µM (active) | 
Cc1ccc(C)cc1 | inactive | 
CCN(CC)c1ccc2c(-c3ccc(S(=O)(=O)O)cc3S(=O)(=O)[O-])c3ccc(=[N+](CC)CC)cc-3oc2c1 | 9.99 µM (active) | 
[Cl][Pt-2]([Cl])([Cl])[Cl] | inactive | 
CC(C)(C)NSc1nc2ccccc2s1 | inactive | 
O=C(O)Cc1ccccc1Nc1c(Cl)cccc1Cl | inactive | 

Structure (SMILES) | Potency | activity change, negative = cytotoxicity
CC(CO)Oc1ccccc1 (stereo not given) | inactive | 
Nc1nc(-c2ccccc2)cs1 | inactive | 
C#C[C@]1(OC(C)=O)CC[C@H]2[C@@H]3CCC4=C[C@@H](OC(C)=O)CC[C@@H]4[C@H]3CC[C@@]21C | 29.8 µM (active) and inactive | 
CCO[Si](OCC)(OCC)OCC | inactive | 
CC(=O)Oc1cc2c(s1)CCN(C(C(=O)C1CC1)c1ccccc1F)C2 (stereo not given) | inactive | 
Sc1nc2ccccc2s1 | inactive | 
CC(N=C(NC#N)Nc1ccncc1)C(C)(C)C (stereo not given) | inactive | 
CCCCNS(=O)(=O)c1ccc(C)cc1 | inactive | 
Cc1cc(C(C)(C)C)c(O)c(C)c1Cn1c(=O)n(Cc2c(C)cc(C(C)(C)C)c(O)c2C)c(=O)n(Cc2c(C)cc(C(C)(C)C)c(O)c2C)c1=O | inactive | 
CCOC(=O)NNc1ccc(N(CC)CC(C)O)nn1 (stereo not given) | inactive | 
C[C@H]1NCc2cc(-c3ccc4c(=O)c(C(=O)O)cn(C5CC5)c4c3OC(F)F)ccc21 | inactive | 
Cc1cccc2cccnc12 | inactive | 
CCCCCCCCCCOC(=O)c1ccccc1C(=O)OCCCCCCCC | inactive | 
CCOc1ccc2ccccc2c1C(=O)N[C@@H]1C(=O)N2[C@@H]1SC(C)(C)[C@@H]2C(=O)O | inactive | 
O=C(O)c1cccc(C(F)(F)F)c1 | inactive | 
CCCCCCCC/C=C\CCCCCCCCN | inactive | 
ClCCl | inactive | 
CC(C)(C)CC(C)(C)c1ccc(Nc2ccc(C(C)(C)CC(C)(C)C)cc2)cc1 |  | -13.1% [at 8.08 µM] (inactive)
O=C1C(c2[nH]c3ccc(S(=O)(=O)O)cc3c2O)=Nc2ccc(S(=O)(=O)O)cc21 | inactive | 
CNc1ccc([N+](=O)[O-])cc1 | inactive | 
